The target in test [1] is Methanococcus maripaludis chaperonin (MmCpn) (UniProt Q6LX38). The test can be described thus: High-Throughput Screening for Modulators of Cytosolic Chaperonin Activity: MmCpn Primary Screen (AID 488978).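 Further: 50 nM MmCpn enzyme hydrolysing 30 µM ATP at 37 °C; 0% is about no effect.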 An outline of the steps: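 Measures ATPase turnover of the M. maripaludis chaperonin (50 nM final) against 30 uM ATP over 10 min at 37C, with compound added 5 min beforehand at room temperature. ADP is quantified by HTRF immunodetection.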
Sequence of Methanococcus maripaludis chaperonin (MmCpn) (Q6LX38 1-543): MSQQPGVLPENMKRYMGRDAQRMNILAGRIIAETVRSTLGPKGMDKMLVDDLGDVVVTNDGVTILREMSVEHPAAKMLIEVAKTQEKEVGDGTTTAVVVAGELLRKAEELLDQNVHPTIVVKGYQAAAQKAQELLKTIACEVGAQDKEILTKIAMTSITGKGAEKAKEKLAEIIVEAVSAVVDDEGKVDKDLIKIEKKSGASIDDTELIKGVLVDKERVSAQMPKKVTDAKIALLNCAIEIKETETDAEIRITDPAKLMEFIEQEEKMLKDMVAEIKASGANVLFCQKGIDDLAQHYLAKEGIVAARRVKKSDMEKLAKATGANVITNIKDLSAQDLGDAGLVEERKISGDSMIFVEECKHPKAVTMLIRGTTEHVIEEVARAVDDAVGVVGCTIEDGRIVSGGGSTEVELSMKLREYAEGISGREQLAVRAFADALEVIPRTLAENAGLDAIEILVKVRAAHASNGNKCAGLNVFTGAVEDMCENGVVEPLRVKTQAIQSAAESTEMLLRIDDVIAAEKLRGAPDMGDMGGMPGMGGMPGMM

In test [2] the target is Transient receptor potential cation channel subfamily V member 1 (Homo sapiens) (UniProt Q8NER1). The test can be described thus: HTS Assay for Compounds that Act as Enhancers of the Vanilloid Receptor 1 (AID 488979). Further: 0% is about no effect. The method, boiled down:
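TRPV1 cells loaded with Fluo-8 calcium dye; compound added and Ca2+ signal (ex 480/em 520 nm) followed 3 min, then capsaicin at EC20 added and read 2 more min to detect enhancement.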

In test [3] the target is Thyrotropin receptor (Homo sapiens) (UniProt P16473). The test is described as follows: qHTS Assay for Antagonists of the Thyroid Stimulating Hormone Receptor (AID 488980). Further: series mostly up to about 58 µM; 0% is about no effect. The method, boiled down:
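Cells expressing human TSHR (HEK293) are dispensed in HBSS/HEPES containing 70 uM RO 20-1724, compound is added, then TSH at EC80 (4 nM final). Antibody in lysis buffer follows, 30 minutes at room temperature before HTRF detection.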
(In general: In qHTS, concentration-response curves come from the screen itself.)

Test [4] concerns the target D(1A) dopamine receptor (Homo sapiens) (UniProt P21728). The test can be described thus: HTS Assay for Allosteric Agonists of the Human D1 Dopamine Receptor: Primary Screen for Potentiators (AID 488982). Further: 0% is about no effect. An outline of the steps: (§1)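 Tetracycline-induced HEK293 Trex D1 cells with forced coupling to calcium, loaded with no-wash calcium dye; kinetic fluorescence read 180 s after compound addition for agonism, then a further 180 s after an EC20 dopamine challenge for potentiation.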

The target is the same in test [5]. The test is described as follows: HTS Assay for Allosteric Agonists of the Human D1 Dopamine Receptor: Primary Screen for Antagonists (AID 488983).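 Further: calcium flux response to an EC80 dopamine challenge measured with no-wash dye; on the % scale 0 is the no-effect control and ±100 the full control effect; nearly all actives have a fitted effect of over 65% in size.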 An outline of the steps: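 Screening of inducible HEK293 T-REx D1 cells: compound first, EC80 dopamine 180 s later, each phase read kinetically for calcium over 180 s.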
Test [6] addresses ATP-dependent 6-phosphofructokinase (Trypanosoma brucei brucei) (UniProt O15648). The test is described as follows: qHTS Assay to Find Inhibitors of T. brucei phosphofructokinase: hit validation (AID 492961). Further: potency means the concentration at half of the fitted maximal effect. An outline of the steps:
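Compounds titrated; %activity normalized to 0x and 1x enzyme controls, curve-fitted. Readout: ADP-Glo luminescence after 45 min room-temperature reaction of 1.25 nM PFK, 0.1 mM ATP, 0.5 mM F6P, pH 8.0.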

Test [7] in a line: Validation screen for small molecules that induce genotoxicity in human embryonic kidney (HEK293T) cells expressing luciferase-tagged ELG1 (AID 493106). Further: 0% is about no effect. The method, boiled down: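 Reporter-gene quantitative HTS in HEK293T cells carrying luciferase-tagged ELG1, whose level climbs under genotoxic stress. Compound exposure lasts 16 hr at 37 °C before luciferase detection.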
The target of test [8] is ATPase family AAA domain-containing protein 5 (Homo sapiens) (UniProt Q96QE3). The test can be described thus: Validation screen for small molecules that inhibit ELG1-dependent DNA repair in human embryonic kidney (HEK293T) cells expressing luciferase-tagged ELG1 (AID 493107). Further: nearly all actives have a fitted effect of over 70% in size. Further: potency means the concentration at half of the fitted maximal effect. An outline of the steps:
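Quantitative HTS in HEK293T cells carrying luciferase-tagged ELG1, stimulated with 5-fluorouridine alongside compound for 16 hr. Loss of luciferase signal marks inhibition of ELG1 response.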

Test [9] deals with Thyrotropin-releasing hormone receptor (Homo sapiens) (UniProt P34981). The test can be described thus: qHTS for Small Molecule Agonists and Allosteric Enhancers of Human TRH Receptor: Validation Screen for Agonists (AID 493127;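 active means calcium activation more than 3 SD above the typical response in the agonist read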;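 further: intracellular calcium rise by fluo-8 fluorescence before TRH EC20 addition; 0% is about no effect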). The conditions noted are these: TRH receptor agonist cell assay; at 2 µM; stronger effect = higher value. The method, boiled down: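 Gq-coupled calcium mobilization in TRHR cells after compound addition, monitored kinetically with fluo-8 dye on an FDSS reader.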
Sequence of Thyrotropin-releasing hormone receptor (Homo sapiens) (P34981 whole entry, looked up): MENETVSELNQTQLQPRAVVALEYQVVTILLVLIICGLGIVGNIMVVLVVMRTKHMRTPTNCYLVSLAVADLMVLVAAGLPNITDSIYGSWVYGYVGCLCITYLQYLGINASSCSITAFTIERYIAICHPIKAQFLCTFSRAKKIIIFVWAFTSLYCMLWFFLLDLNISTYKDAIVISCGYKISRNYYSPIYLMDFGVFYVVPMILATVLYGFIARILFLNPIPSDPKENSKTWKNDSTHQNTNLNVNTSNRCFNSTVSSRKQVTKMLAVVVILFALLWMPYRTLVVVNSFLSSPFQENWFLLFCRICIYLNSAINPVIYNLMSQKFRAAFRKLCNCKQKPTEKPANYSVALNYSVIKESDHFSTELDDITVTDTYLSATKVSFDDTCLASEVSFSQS

Test [10] is described as follows: qHTS for Inhibitors of Cell Surface uPA Generation: Validation Assay (AID 493164).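 Further: RAW 264.7 macrophage cells exposed to compound for 18 h; 0% is about no effect.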 The method, boiled down: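 RAW 264.7, 4000 cells/well, o/n plating; cpd 7-pt 1:5 dilution 2.45 nM–38.3 uM final; 18 h, 37 C/5% CO2; ATP-Lite, 5 s luminescence exposure.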
Test [11] deals with Galactokinase (Homo sapiens) (UniProt P51570). The test can be described thus: qHTS Validation Assay for Inhibitors of Human Galactokinase (GALK) (AID 493189). Further: potency means the concentration at half of the fitted maximal effect. The method, boiled down:
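Compounds were pin-transferred into ATP buffer, then GALK-galactose mix was added (final 5 nM enzyme, 100 uM galactose, 35 uM ATP). After 1 h at room temperature, remaining ATP was measured luminescently.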

Test [12] in a line: Validation screen for small molecules that induce DNA re-replication in SW480 colon adenocarcinoma cells (AID 504364). Further: 0% is about no effect. An outline of the steps: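 Cells are treated 48 hr with test compound, stained 40 min with Hoechst at 37 C, and scanned for nuclear fluorescence; compounds inducing re-replication increase nuclei with elevated intensity.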
For test [13], the target named is Peptidyl-prolyl cis-trans isomerase NIMA-interacting 1 (Homo sapiens) (UniProt Q13526). The test is described as follows: qHTS Validation Assay to Find Inhibitors of Pin1 (AID 504536; active means well fitted inhibition curve with a large enough effect in the polarisation, with a control signal flat, not every such curve was filed as active; the % refers to the polarisation; further: potency means the concentration at half of the fitted maximal effect). An outline of the steps:
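Fluorescence polarization competition: compounds (titration) displace HiFluor-488-labeled Pin1-1b peptide from Pin1 (0.3 uM final) in pH 7.5 HEPES buffer with DTT, 10 min at room temperature; %Activity normalized to no-enzyme wells, curves fitted.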

Test [14] concerns the target D(1A) dopamine receptor (Homo sapiens) (UniProt P21728). The test can be described thus: HTS Assay for Allosteric Agonists of the Human D1 Dopamine Receptor: Primary Screen for Agonists (AID 488981). Further: 0% is about no effect. The method, boiled down: as §1
Test [15] addresses Phosphoglycerate kinase, glycosomal (Trypanosoma brucei brucei) (UniProt P07378). The test can be described thus: qHTS Validation Assay to Find Inhibitors of Phosphoglycerate Kinase (AID 504547).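 Further: control wells lack PGK and mark full inhibition.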 An outline of the steps:
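PGK activity was coupled to GAPDH (100nM final), which generates the unstable substrate 1,3-bisphosphoglycerate in-well. Reactions ran 60 minutes at room temperature in 100mM TEA pH 7.6, 5mM MgCl2, 0.01% Tween-20, then Kinase-Glo Plus luminescence was read.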

Test [16] has as its target phosphoglycerate mutase (Leishmania major) (UniProt Q4Q090). The test is described as follows: qHTS Validation Assay to Find Inhibitors of Phosphoglycerate Mutase (AID 504548).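 Further: end-point luminescence from Kinase-GloPlus after the PGAM reaction; series mostly up to about 58 µM; on the % scale 0 is the no-effect control and ±100 the full control effect.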 The method, boiled down: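 L. major PGAM (1.25nM final) was added to substrate buffer and pinned compound, incubated 45 minutes at room temperature, then Kinase-GloPlus added; luminescence read after 10 minutes. Buffer: 100 mM TEA pH 7.6, 5 mM MgCl2, 0.01% Tween-20.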

Test [17] addresses Ubiquitin carboxyl-terminal hydrolase 1 (Homo sapiens) (UniProt O94782). The test can be described thus: Inhibitors of USP1/UAF1: Pilot qHTS (AID 504865). Further: nearly all actives have a fitted effect of over 35% in size. Further: potency means the concentration at half of the fitted maximal effect. An outline of the steps: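 Kinetic fluorescence assay: 1nM USP1/UAF1, 15 min compound preincubation, then 150nM Ub-Rho; 480/540 nm.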
Test [18] in a line: qHTS for Inhibitors of ATXN expression: Validation of Cytotoxic Assay (AID 588349).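 Further: cells exposed to compound for 72 hr; on the % scale 0 is the no-effect control and ±100 the full control effect.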 The method, boiled down: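 HEK293, compound dose series, 72 hr / 37 degrees C; viability via CellTiter Glo (intracellular ATP).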
The nature of test [19]: Nrf2 qHTS screen for inhibitors: Validation (AID 493153; active means well fitted inhibition curve with a large enough effect in the main read-out, with a control signal flat, not every such curve was filed as active). The conditions noted are these: Potency: luciferase luminescence; viability change: measured here: cytotoxicity max response. The method, boiled down:
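Dose-response validation uses reporter A549 cells with firefly luciferase under an antioxidant response element. Compounds stay on cells 18-24 h at 37°C, and luminescence indicates Nrf2-driven transcription.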

The target of test [20] is Tyrosyl-DNA phosphodiesterase 1 (Homo sapiens) (UniProt Q9NUW8). The test is described as follows: Confirmation Assay for Inhibitors of Tyrosyl-DNA Phosphodiesterase (TDP1) (AID 489007). Further: potency means the concentration at half of the fitted maximal effect; nearly all actives have a fitted effect of over 40% in size. Conditions: recombinant human TDP1 enzymatic activity, dose-response. An outline of the steps:
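Confirmation of primary-screen follow-ups in a qHTS format. Substrate cleavage by Tdp1 (1 nM) of a 3'-phosphotyrosine-FITC, 5'-biotin oligo (15 nM) was monitored as decreased AlphaScreen signal after a 5 min room-temperature reaction.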

Where “and” joins values, the source holds several entries; their conditions need not be identical. Equal values may be shown once. Results filed as inconclusive are left out. Calls of active or inactive are those of the source. Unless noted, the call rests on the fitted dose curve; in most records, active means well fitted curve in the direction sought with a large enough effect; inconclusive means small, poorly fitted or top-dose-only effect, or another doubt; inactive means no such curve, though single readings can be large; an effect the other way counts as inactive or inconclusive.

Sequence of ATP-dependent 6-phosphofructokinase (Trypanosoma brucei brucei) (O15648 whole entry, looked up): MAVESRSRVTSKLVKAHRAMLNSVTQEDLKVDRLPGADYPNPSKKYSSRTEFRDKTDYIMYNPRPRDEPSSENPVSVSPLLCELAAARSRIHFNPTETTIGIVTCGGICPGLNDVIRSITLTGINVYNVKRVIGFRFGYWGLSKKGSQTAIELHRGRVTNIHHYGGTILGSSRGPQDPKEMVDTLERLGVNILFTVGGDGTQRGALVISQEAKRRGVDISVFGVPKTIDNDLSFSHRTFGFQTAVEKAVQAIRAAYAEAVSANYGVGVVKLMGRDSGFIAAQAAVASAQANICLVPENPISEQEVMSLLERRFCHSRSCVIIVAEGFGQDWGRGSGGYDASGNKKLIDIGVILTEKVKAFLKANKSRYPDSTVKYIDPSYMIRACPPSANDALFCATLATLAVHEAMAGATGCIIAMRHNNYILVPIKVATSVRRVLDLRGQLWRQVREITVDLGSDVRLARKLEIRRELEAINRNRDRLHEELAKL
Sequence of Transient receptor potential cation channel subfamily V member 1 (Homo sapiens) (Q8NER1 whole entry, looked up): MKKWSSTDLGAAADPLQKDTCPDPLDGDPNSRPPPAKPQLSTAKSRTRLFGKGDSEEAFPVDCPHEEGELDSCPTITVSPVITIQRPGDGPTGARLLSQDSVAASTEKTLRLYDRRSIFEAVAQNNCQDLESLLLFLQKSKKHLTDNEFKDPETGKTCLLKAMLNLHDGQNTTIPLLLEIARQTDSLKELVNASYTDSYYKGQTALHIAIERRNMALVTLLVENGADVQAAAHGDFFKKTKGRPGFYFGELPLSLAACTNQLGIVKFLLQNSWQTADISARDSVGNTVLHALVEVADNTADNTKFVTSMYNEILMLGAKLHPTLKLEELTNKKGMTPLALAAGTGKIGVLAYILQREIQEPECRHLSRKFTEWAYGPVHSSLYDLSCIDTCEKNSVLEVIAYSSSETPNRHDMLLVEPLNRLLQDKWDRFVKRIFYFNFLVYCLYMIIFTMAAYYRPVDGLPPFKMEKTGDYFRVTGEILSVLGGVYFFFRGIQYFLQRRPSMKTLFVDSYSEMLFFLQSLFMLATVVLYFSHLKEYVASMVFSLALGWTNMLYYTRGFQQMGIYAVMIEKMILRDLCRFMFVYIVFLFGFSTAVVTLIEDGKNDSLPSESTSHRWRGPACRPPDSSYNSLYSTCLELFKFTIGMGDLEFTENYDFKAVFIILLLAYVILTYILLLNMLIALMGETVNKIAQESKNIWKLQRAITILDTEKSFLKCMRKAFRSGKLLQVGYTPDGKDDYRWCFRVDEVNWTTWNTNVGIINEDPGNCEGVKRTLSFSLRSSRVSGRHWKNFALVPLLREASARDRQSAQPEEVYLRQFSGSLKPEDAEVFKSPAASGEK
Sequence of Tyrosyl-DNA phosphodiesterase 1 (Homo sapiens) (Q9NUW8 whole entry, looked up): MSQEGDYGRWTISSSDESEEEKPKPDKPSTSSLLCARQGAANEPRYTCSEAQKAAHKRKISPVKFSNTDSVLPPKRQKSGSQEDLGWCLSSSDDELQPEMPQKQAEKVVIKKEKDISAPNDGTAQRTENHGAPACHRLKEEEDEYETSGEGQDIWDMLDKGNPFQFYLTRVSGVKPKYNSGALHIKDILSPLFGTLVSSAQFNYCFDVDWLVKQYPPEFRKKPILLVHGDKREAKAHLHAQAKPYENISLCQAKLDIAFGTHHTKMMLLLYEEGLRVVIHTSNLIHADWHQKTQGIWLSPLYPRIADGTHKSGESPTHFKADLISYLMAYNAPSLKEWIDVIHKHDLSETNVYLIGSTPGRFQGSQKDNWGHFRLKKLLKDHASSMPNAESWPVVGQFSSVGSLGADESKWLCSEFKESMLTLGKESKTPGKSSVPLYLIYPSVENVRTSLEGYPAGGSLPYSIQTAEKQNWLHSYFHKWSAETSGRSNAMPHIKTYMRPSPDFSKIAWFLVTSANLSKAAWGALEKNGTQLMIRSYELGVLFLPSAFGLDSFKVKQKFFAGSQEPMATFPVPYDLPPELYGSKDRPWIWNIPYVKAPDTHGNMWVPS
Sequence of phosphoglycerate mutase (Leishmania major) (Q4Q090 1-553): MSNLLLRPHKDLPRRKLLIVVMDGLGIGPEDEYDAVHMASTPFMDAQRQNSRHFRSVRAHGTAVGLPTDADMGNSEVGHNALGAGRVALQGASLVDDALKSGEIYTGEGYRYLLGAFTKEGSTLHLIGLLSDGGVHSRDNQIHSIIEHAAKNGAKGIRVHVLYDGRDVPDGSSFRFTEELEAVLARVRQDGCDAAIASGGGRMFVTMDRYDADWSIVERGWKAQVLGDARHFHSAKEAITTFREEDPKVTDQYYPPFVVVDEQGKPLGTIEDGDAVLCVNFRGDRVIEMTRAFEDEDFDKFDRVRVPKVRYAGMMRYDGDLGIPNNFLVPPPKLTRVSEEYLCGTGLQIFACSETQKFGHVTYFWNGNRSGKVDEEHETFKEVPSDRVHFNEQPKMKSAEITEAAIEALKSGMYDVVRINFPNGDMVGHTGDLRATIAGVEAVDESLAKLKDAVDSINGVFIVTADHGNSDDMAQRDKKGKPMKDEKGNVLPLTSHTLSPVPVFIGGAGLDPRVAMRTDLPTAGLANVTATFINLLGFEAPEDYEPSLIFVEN
Sequence of Thyrotropin receptor (Homo sapiens) (P16473 whole entry, looked up): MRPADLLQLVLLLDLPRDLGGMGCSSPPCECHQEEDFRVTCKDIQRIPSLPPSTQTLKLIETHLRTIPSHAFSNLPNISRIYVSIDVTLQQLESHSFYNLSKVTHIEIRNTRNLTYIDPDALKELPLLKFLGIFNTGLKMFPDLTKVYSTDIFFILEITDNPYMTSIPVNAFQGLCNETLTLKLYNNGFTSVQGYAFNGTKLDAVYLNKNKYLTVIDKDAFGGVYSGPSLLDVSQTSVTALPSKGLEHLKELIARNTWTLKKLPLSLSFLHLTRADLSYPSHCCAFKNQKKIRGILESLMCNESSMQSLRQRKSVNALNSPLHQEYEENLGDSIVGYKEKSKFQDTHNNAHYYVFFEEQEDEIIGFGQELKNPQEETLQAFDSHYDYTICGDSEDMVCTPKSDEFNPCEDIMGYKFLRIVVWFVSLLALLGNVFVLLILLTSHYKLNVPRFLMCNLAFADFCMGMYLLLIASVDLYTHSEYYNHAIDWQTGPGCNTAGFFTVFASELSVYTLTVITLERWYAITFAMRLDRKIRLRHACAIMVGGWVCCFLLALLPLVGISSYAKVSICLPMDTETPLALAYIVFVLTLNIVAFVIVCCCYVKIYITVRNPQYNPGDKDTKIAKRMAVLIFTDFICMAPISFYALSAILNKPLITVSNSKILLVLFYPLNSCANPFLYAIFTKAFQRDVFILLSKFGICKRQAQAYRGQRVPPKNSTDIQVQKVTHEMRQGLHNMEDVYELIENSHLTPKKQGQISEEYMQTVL
Sequence of Ubiquitin carboxyl-terminal hydrolase 1 (Homo sapiens) (O94782 whole entry, looked up): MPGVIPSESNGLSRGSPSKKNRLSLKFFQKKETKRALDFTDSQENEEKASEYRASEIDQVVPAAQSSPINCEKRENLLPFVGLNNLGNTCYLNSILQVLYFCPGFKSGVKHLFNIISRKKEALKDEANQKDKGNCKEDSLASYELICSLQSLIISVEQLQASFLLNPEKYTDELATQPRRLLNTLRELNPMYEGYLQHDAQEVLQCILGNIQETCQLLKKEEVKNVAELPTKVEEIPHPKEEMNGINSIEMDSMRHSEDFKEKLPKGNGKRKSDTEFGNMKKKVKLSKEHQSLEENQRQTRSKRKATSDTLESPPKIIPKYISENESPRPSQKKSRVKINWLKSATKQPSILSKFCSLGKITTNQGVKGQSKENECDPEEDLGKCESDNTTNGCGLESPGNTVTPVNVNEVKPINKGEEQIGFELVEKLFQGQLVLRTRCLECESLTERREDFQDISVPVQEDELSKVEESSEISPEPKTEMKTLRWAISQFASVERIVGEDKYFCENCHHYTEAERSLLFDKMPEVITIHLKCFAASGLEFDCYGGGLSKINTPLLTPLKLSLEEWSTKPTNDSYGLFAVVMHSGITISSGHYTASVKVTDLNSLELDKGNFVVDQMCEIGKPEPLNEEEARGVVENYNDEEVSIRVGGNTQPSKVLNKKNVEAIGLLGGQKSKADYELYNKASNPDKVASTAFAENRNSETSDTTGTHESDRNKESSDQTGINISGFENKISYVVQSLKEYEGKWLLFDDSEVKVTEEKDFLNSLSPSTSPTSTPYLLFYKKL

Regarding `O=C1c2c(O)ccc(O)c2C(=O)c2c(NCCNCCO)ccc(NCCNCCO)c21`, the outcome in test [1], in [2], in test [3] and in test [10] was inactive. Further, the Potency entry in [4], in [5], in test [6], in test [7], in test [11] and in [12] was “inactive” throughout. The Potency result in test [13] was “inactive”. Further, the Potency in test [8] is 4.61 µM (active). Moreover, the activation in [9] is 0.938% (inactive).
Turning to `Clc1ccc(C(c2ccccc2Cl)C(Cl)Cl)cc1` (stereo not given), the call in test [1], in test [2], in test [3], in test [10], in [16] and in [18] was inactive. For the same compound, the Potency entry in test [14], in test [4], in test [5], in [8], in [11] and in test [12] was “inactive” throughout. The Potency entry in test [13], in [15] and in test [17] was “inactive” in each case. The activation in test [9] is 1.38% (inactive).
Turning to `CCOC(=O)C(C)(C)Oc1ccc(Cl)cc1`, the outcome in test [1], in [2], in test [3], in [10], in [16] and in [18] was inactive. Further, the Potency entry in test [14], in [4], in test [5], in test [7], in test [8] and in test [19] was “inactive” each time. The Potency entry in test [11], in [12], in [13] and in [17] was “inactive” in each case. In addition, the activation in test [9] is -8.94% (inactive). For the same compound, the viability change in test [19] is -5.48%.
With `CN(C)c1nc(N(C)C)nc(N(C)C)n1`, the call in test [1], in [2], in [3], in test [10] and in [18] was inactive. Besides, the Potency entry in test [4], in test [5], in test [6], in test [7], in [8] and in [19] was “inactive” throughout. In addition, the Potency entry in test [11], in [12], in [13] and in test [17] was “inactive” throughout. Besides, in test [9], the activation was 0.188% (inactive). In addition, the viability change in test [19] was 0%.
Regarding `Nc1c2c(nc3ccccc13)CCCC2`, the result in test [1], in test [2], in [3], in [10] and in test [18] was inactive. The Potency entry in [14], in test [4], in test [5], in [7], in test [19] and in [11] was “inactive” throughout. For the same compound, the Potency entry in test [12], in [15] and in test [17] was “inactive” each time. The activation in test [9] is 1.31% (inactive). Besides, the viability change in [19] is -3.66%.
Regarding `Cc1ccccc1N1C(=O)c2cc(S(N)(=O)=O)c(Cl)cc2NC1C` (stereo not given), the call in test [1], in test [2], in [3], in [10], in [16] and in test [18] was inactive. In addition, the Potency entry in test [14], in [4], in test [5], in [7], in test [8] and in test [19] was “inactive” in each case. Also, the Potency result in test [11], in [12], in test [13], in [15] and in test [17] was “inactive” each time. The viability change in test [19] turned out to be 10.1%.
In the case of `Cc1ccc(C(=O)Nc2ccc(S(=O)(=O)O)c3cc(S(=O)(=O)O)cc(S(=O)(=O)O)c23)cc1NC(=O)c1cccc(NC(=O)Nc2cccc(C(=O)Nc3cc(C(=O)Nc4ccc(S(=O)(=O)O)c5cc(S(=O)(=O)O)cc(S(=O)(=O)O)c45)ccc3C)c2)c1`, the outcome in test [1], in test [2], in test [3], in test [10] and in test [18] was inactive. Also, the Potency entry in test [4], in [5], in test [8], in test [19] and in test [12] was “inactive” each time. The Potency in test [20] is 2.51 µM (active) and 5.62 µM (active) and 1.26 µM (active); in test [6], 7.08 µM (active); in [11], 17.8 µM (active); in test [13] it was 0.426 µM (active); in test [17], 14.1 µM (active) and 7.94 µM (active) and 5.01 µM (active). Besides, the activation in [9] is 0.688% (inactive). The viability change in test [19] is -15.2%.

The values above are taken from PubChem BioAssay (NCATS).
